Results as given in PubChem BioAssay AID1030 (National Center for Advancing Translational Sciences (NCATS), 2008).
Screen size: about 220,000 compounds; about 16,000 (7.3%) were called active. Inconclusive results (about 25%) are left out. Calls follow the shape of the dose curve; as a rule, active = well fitted inhibition curve with a large enough effect (not every such curve was filed as active); inconclusive = small, poorly fitted or top-dose-only effect, or another doubt; inactive = no such curve, though single readings can be large or run the other way. Only a selection was taken, and actives are over-represented in it overall.

target: Aldehyde dehydrogenase 1A1 (Homo sapiens) (UniProt P00352); assay: qHTS Assay for Inhibitors of Aldehyde Dehydrogenase 1 (ALDH1A1); settings: Purified ALDH1A1, NADH fluorescence, propionaldehyde substrate; series mostly up to 75.3 µM; activity, negative = inhibition: at the top concentration;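 as to activity, negative = inhibition: plate controls were no enzyme wells and a reference inhibitor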
Potency is read from the fitted curve at half-maximal effect.

Chain of Aldehyde dehydrogenase 1A1 (Homo sapiens) (P00352 whole entry, looked up): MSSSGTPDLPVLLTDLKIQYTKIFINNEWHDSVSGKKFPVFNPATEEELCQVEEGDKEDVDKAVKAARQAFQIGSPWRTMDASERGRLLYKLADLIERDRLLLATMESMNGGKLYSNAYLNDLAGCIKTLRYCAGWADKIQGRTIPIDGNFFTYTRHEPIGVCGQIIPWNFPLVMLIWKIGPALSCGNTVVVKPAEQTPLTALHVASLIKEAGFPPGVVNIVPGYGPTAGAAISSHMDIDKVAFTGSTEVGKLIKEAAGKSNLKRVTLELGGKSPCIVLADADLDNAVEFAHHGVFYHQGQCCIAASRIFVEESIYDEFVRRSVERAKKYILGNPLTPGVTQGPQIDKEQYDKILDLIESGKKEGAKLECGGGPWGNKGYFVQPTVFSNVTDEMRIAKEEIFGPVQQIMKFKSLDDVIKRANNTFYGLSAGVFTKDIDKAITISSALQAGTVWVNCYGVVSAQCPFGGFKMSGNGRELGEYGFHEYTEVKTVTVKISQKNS

activity, negative = inhibition, inactive:
C=CCn1c2ccccc2c2nnc(SC(CC)C(=O)Nc3nc(C)c(C(=O)OCC)s3)nc21 (stereo unspecified) -8.14%
CCO[C@H]1OC(C(=O)O)=C[C@@H](C2CCCCC2)[C@@H]1CCCO -0.479%
CC(OC(=O)c1ccccc1OCc1ccc(Cl)cc1)C(N)=O (stereo unspecified) 2.06%
COCCn1c(Cc2cccn2C)nnc1SCC(=O)Nc1nccs1 -8.29%
COc1ccc(C(=O)Nc2ccccc2C(=O)N/N=C/c2ccc(O)c(OC)c2)cc1 3.47%
CC(=O)NC1=NN(C(C)=O)C(C)(CCS(=O)(=O)c2ccc(Cl)c(Cl)c2)S1 (stereo unspecified) -5.25%
CCOC(=O)N1CCN(C(=O)c2cn(C)c3ccc(S(=O)(=O)N4CCCC4)cc3c2=O)CC1 -12.2%
CC(=O)c1c(-c2ccccc2)c2ccccc2[nH]c1=O -7.94%
Cc1[nH]c2ccccc2c1SCC(=O)Nc1nccs1 16.2%
CCN(CC)CCNC(=O)c1sc2ncn(CC(=O)Nc3ccc(C)c(Cl)c3)c(=O)c2c1C 4.02%
O=C(O)CSc1nnc(-c2ccc3c(c2)OCO3)n1-c1ccccc1 6.9%
Cc1ccc(C(=O)N2CCN(S(=O)(=O)N3CCOCC3)CC2)cc1 4.89%
O=C(Nc1ccc(N2CCOCC2)nc1)c1c(F)cccc1F 7.81%
O=C(Nc1ccc(N2CCOCC2)cc1)c1ccc(-c2ccccc2[N+](=O)[O-])o1 -15.3%
Cc1cccc(C)c1NC(=O)Nc1ccccc1-n1ccnc1 0.169%
CNS(=O)(=O)c1ccc(NC(=O)C2CC(=O)N(c3ccc(Cl)cc3)C2)cc1 (stereo unspecified) 5.48%
COc1ccc(NC(=O)c2ccc(OC)cc2)cc1 -2.23%
O=C(CC1SCCNC1=O)Nc1ccc(Cl)c(Cl)c1 (stereo unspecified) -1.94%
COc1ccc(NC(=O)C(=O)NCC(=O)Nc2cccc(C(F)(F)F)c2)cc1 0.589%
O=C(COc1ccc(S(=O)(=O)N2CCCCC2)cc1)NCc1ccccn1 -3.55%
Cc1cc(C(=O)Nc2ccccc2N2CCOCC2)c2ccccc2n1 -2.76%
Cc1cc([N+](=O)[O-])c(-c2ccc(/C=N/n3cnnc3)o2)cc1Cl 4.82%
CCCCn1nc(C(=O)Nc2ccc(S(=O)(=O)Nc3ncccn3)cc2)c2ccccc2c1=O 1.98%
CC(C)(C)c1cc(P(=O)(c2ccccc2)c2ccccc2)ccc1O 2.97%
CC(C)C(=O)NC(=S)Nc1ccccc1F -5.01%
CN(C)/N=C/c1cn(-c2ccccc2)nc1-c1cccnc1 -3.55%
O=c1oc(-c2ccco2)nc2sc3c(c12)CCCCC3 -4.5%
COC(=O)C1=C(C(=O)OC)[C@@H]2N(C)c3ccccc3[C@@]23C[C@@H](C(=O)OC)N(S(=O)(=O)c2cccs2)C3=N1 0.268% [at 13.5 µM]
Cc1cccc(NC(=O)Nc2nnc(-c3ccccc3)o2)c1 6.3%
O=C(O)COc1c(Cl)cc(Cl)c2cccnc12 -8.71% [at 13.5 µM]
C#CCCOC(=O)N1C2=NC(C(=O)OC)=C(C(=O)OC)[C@@H]3N(C)c4ccc(OC)cc4[C@]23C[C@H]1C(=O)OC 4.88% [at 13.5 µM]
COC(=O)CCCC1=CC2=CC(=O)C(C)(OC(=O)c3cccs3)C(=O)C2=CN1CC(C)C (stereo unspecified) -2.57% [at 13.5 µM]
CCOC(=O)Cc1ncccc1C(=O)Nc1ccc(OC)cc1 1.9%
O=C(c1ccc(Cl)cc1)c1ccc(OCC(O)CN2CCCCC2)cc1 (stereo unspecified) 7.65%
CC(=O)[C@H](C(c1ccccc1)N1CCOCC1)N1CCOCC1 (stereo partly specified) -3.8% [at 13.5 µM]
COC(=O)C1=C(C)Nc2ncnn2C1c1cccnc1 (stereo unspecified) 5.06%
CCOC(=O)c1[nH]ncc1CN1CCCC(C(=O)c2ccc(OC)cc2C)C1 (stereo unspecified) 5.87%
OCCNCCOc1ccc(Cl)c(Cl)c1 -8.88%
Cc1cccc(NC(=O)CSc2nc3c(c(=O)[nH]2)CCCC3)c1C -4.24%
Cn1c(CCCOc2ccc(Cl)cc2Cl)n[nH]c1=S 9.75%
CC[C@H](C)[C@@H](C(=O)N1CCNCC1)n1cc([C@@H](N)Cc2ccc(O)cc2)nn1 -2.81%
COc1cc(/C=N\Nc2ccc([N+](=O)[O-])cn2)ccc1OCC(=O)O -9.72%
COC(=O)Cc1ccc(NC(=S)NCc2ccccc2)cc1 1.73%
COC(=O)c1cc(NC(=O)c2nn(C)c(=O)c3ccccc23)cc(C(=O)OC)c1 -2.63%
O=C(CSc1nn(-c2ccc(F)cc2)c(=S)s1)NC1CCS(=O)(=O)C1 (stereo unspecified) -4.99%
COc1ccc(/C=N\NC(=O)c2sc(N)nc2C)cc1OC 2.89%
O=[N+]([O-])c1ccccc1NCc1ccc(Cl)cc1 4.53%
Cc1ccc(S(=O)(=O)N2CCC(C(=O)N[C@@H](C)C(=O)NCc3ccco3)CC2)cc1 2.42%
Cc1nc2nc[nH]n2c(=O)c1C/C=C/c1ccccc1 3.08%
O=C(CC(NC(=O)c1ccccc1)c1ccccc1)Nc1ccc(F)c(F)c1 (stereo unspecified) 3.66%
Cc1cc(C(=O)NNC(=O)c2cccc(S(=O)(=O)N3CCOCC3)c2)c2ccccc2n1 4.23%
Nc1ccccc1Sc1ccc(C(F)(F)F)cc1[N+](=O)[O-] 1.57%
CCN(CC)N=Nc1cccc(NC(C)=O)c1 0.592%
CCN(CC)c1ccc2cc(C(N)=O)/c(=N\NC(=O)c3ccncc3)oc2c1 -10.6%
Cc1ccccc1C(=O)NNC(=O)CN1C(=O)c2ccccc2C1=O 4.91%
C[C@H]1Cc2c(-c3ccccc3)nc3c(c2CO1)CN(C(=O)C1CC1)CC3 8.3% [at 13.5 µM]
CCOC(=O)c1sc(-c2cccc([N+](=O)[O-])c2)cc1N 4.95%
COc1ccc(C(=O)Nc2cccc(S(C)(=O)=O)c2)cc1 -3.62%
CC(Cc1cccs1)NC(=O)c1cccc(Cl)c1 (stereo unspecified) 5.57%
CC(=O)C1=C(C)NC(C)=C(C(C)=O)C1c1cn(-c2ccccc2)nc1-c1cccs1 6.63%
O=C(c1snnc1-c1ccccc1)N1CCOCC1 2.9%
CN1C(=O)CC(N2CCN(c3ccccn3)CC2)C1=O (stereo unspecified) -14.7%
COc1ccc([N+](=O)[O-])cc1NC(=O)CC1SC(=Nc2cccc(C)c2C)N(/N=C(\C)c2ccc(C)cc2)C1=O (stereo unspecified) -1.71%
CCCN1CCN(CCCNC(=O)CN2C(=O)COc3ccccc32)CC1 -0.825%
COC(=O)c1cc(C(=O)OCC(=O)Nc2cc(C)on2)cc([N+](=O)[O-])c1 12.8%
CSc1cc(C)[nH]c(=O)n1 3.77%
CCC(C)NC(=O)CCCc1ccccc1 (stereo unspecified) 6.92%
C=CCn1c(Oc2ccc(C(=O)OC)cc2)nc2c1c(=O)n(C)c(=O)n2C 7.05%
CC(=O)N1CCN(S(=O)(=O)c2c(F)cc(F)c(Cl)c2F)CC1 8.19%
CNC(=O)NC(=O)C(C)N1CCN(C/C=C/c2ccccc2)CC1 (stereo unspecified) -7.23%
Cc1cc(NC(=O)Nc2ccccc2[N+](=O)[O-])no1 -5.73%
CCN(CC)CC1(O)CCN(C(=O)c2ccc(Cl)c(Cl)c2)CC1 -1.58%
COc1ccc2nc(NC(=O)[C@@H]3CCCN3C(=O)c3cccs3)sc2c1 15.3%
COc1ccc(-n2c(C)nn(CC3CC3)c2=O)cc1 -1.71%
C/C(=N/NC(=O)CCc1ccccc1)c1ccco1 -1.48%
CC(C)Cc1nc(Cl)c(C#N)c2c1CCC2 -9.07%
Cc1cc(C)c2c(-n3cccc3)c(NC(=O)OCc3ccccc3)sc2n1 5.3%
O=S(=O)(Cc1ccccc1)c1nc2ccccc2n1Cc1ccccn1 2.81%
CC(NC(=S)Nc1ccc(OC(F)F)cc1)c1ccc(F)cc1 (stereo unspecified) -6.11%
O=C(Nc1ccc2cn[nH]c2c1)c1ccc(S(=O)(=O)N2CCOCC2)cc1 -7.41%
O=C(CCNS(=O)(=O)c1ccc(Br)s1)NCc1ccccc1Cl 3.59%

Potency, active:
Cc1ccc(S(=O)(=O)NCCSc2ccccc2)cc1[N+](=O)[O-] 7.08 µM
COC(=O)c1sc(=S)n(-c2ccccc2)c1N 7.08 µM
Cc1ccc(S(=O)(=O)NCC(C)NS(C)(=O)=O)cc1 (stereo unspecified) 14.1 µM
O=C(/C=C/Sc1ncn[nH]1)c1ccc(Cl)cc1 8.91 µM
N#CC1=C(N)OC2=C(C(=O)CCC2)C1C1CC=CCC1 (stereo unspecified) 10 µM
CC(C)NC(=S)N1CCN(C(c2ccccc2)c2ccccc2)CC1 10 µM
CCOC(=O)c1cccc(NC(=O)CN(c2ccc(C)cc2)S(=O)(=O)c2c(C)noc2C)c1 7.94 µM
O=C(O)/C=C/C(=O)Nc1ccc(F)cc1F 25.1 µM
O=c1c2ccccc2oc2nc3n(c(=O)c12)CCCS3 25.1 µM
CCCn1c(SCC(=O)c2ccc3c(c2)OCCO3)nnc1C(C)C 20 µM
O=C(NC(=S)Nc1ccc(S(=O)(=O)Nc2ncccn2)cc1)c1cccc(Br)c1 10 µM
CCOC(=O)c1sc(=S)n2c1[nH]c(=O)c1ccc(C(=O)OC)cc12 8.91 µM
Cc1cccc(NC(=S)Nc2ccc3cn[nH]c3c2)c1 10 µM
O=C1NC(c2ccc(-c3ccccc3[N+](=O)[O-])o2)C(C(=O)c2ccc(Cl)cc2)C(O)(C(F)(F)F)N1 (stereo unspecified) 20 µM
S=c1ccc2ccccc2[nH]1 25.1 µM
O=C(NCc1nnc(SCC(=O)N2CCC(Cc3ccccc3)CC2)o1)c1ccco1 14.1 µM
COC(=O)c1ccc(NC(=O)CSc2nnc(CNc3ccc(OC)cc3)n2C)cc1 28.2 µM
CCOC(=O)c1sc(=S)n(-c2cccc(OC)c2)c1N 22.4 µM
Cc1ccc(Oc2ccc(N)cc2)cc1 17.8 µM
CCOC(=O)CNC(=O)CSc1nnnn1-c1cc(C)ccc1C 7.08 µM
